High-throughput results from PubChem BioAssay.
Rows were chosen to be rich in hits. Some 6.1% of all compounds tested hit in one or more screens of this group.
D1 ag = agonists of human D1 dopamine receptor. 1% of 360,000 active. HEK293 T-REx D1 cells, calcium flux, agonist mode. activation, % at 2 µM. P21728; in the data active = activation above about 30%; also: 0% is about no effect
Target sequence (P21728 whole entry, looked up): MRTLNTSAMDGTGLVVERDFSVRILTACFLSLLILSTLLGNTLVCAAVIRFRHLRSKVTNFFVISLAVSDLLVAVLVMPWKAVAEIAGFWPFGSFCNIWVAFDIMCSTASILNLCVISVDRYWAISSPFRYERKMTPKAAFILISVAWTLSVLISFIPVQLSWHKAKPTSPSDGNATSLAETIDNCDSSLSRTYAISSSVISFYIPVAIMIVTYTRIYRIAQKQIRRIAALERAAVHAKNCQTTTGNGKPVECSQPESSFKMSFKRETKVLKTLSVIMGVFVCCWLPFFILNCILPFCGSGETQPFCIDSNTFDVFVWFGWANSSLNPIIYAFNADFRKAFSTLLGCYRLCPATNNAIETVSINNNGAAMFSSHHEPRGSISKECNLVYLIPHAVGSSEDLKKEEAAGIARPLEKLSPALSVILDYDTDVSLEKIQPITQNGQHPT
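Tetracycline-induced HEK293 TREx D1 cells, force-coupled to calcium signalling, were dye-loaded with a no-wash calcium kit. Compound was pin-added after a 10 s baseline. Fluorescence was read kinetically at 1 cycle/s for 180 s, with calcium rises flagged as agonism.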
ERG-DNA inh = blocks human ERG Ets domain binding to DNA | P11308 | fluorescence polarization, His-ERG Ets domain / labelled DNA | Potency, µM (series often up to 76.9 µM), inactives show top-dose FP activity, negative = inhibition, actives largely listed as inhibitors | 0.028% of 370,000 active | AID 624246; active = well fitted inhibition curve with a large enough effect in the polarisation, with a control signal flat; inconclusive = small, poorly fitted or top-dose-only effect, or effect the other way, or a change in a side signal; inactive = no such curve, though single readings can be large or run the other way; the % refers to the polarisation;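 also: polarization taken with two DNA probes labelled with fluorescein and Texas red; potency is read from the fitted curve at half-maximal effect; % of control where 0% means no effect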
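His-tagged ERG Ets domain (1 uM in the protein solution; 300mM KCl, 50mM Tris-HCl, 1mM EDTA, 1mM DTT, pH 7.5) received compound, then a probe mix of 5 nM fluorescein-DNA and 100nM Texas-615-DNA. Fluorescence polarization was read for both dyes.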
D1 antagonist = blocks dopamine activation of the human D1 receptor; P21728; HEK293 TREx D1 cells, calcium flux, dopamine EC80; hits give low values; activity change, negative = inhibition, % at 10 µM; 3.2% of 360,000 active; AID 504652; in the data active = activity change below about -30%; also: % is scaled to controls: 0 for no effect and ±100 for the full control effect
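Tetracycline-induced HEK293 T-REx cells with force-coupled D1 receptor were loaded with a no-wash calcium dye. Compound was added after a 10 s baseline and read kinetically for 180 s; EC80 dopamine was then added and calcium flux followed another 180 s.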
DRD3 agonist = activates the human D3 dopamine receptor. 0.58% of 410,000 active. D3R DiscoveRx beta-arrestin cells, luminescence, 90 min. max activation, %. AID 652048; in the data active = max activation above about 30%; also: 0% is about no effect
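Agonist-mode cell screen: cells plated at 1500/well and incubated overnight at 37 °C, then exposed to library compounds for 90 min at 37 °C. Detection reagent was added for 30–60 min at room temperature, and luminescence was read.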
D1 potentiator = potentiators of human D1 dopamine receptor. P21728. HEK293 TREx D1 cells, calcium flux, dopamine EC20 potentiation. potentiation, % at 10 µM. 0.036% of 360,000 active. AID 504651; in the data active = potentiation above about 30%; also: 0% is about no effect
D3 antag = D3 dopamine receptor (human) antagonism. D3R cells, DiscoveRx beta-arrestin luminescence, antagonist mode; hits give low values. max response, negative = inhibition, %. P35462. 2.5% of 360,000 active; in the data active = max response below about -50%; inconclusive = no clear call, values can overlap the other calls; also: % is scaled to controls: 0 for no effect and ±100 for the full control effect
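Cells expressing the human receptor were seeded at 1500 cells/well, incubated overnight at 37 degrees C in 5% CO2, then exposed to library compounds with dopamine controls for 90 minutes at 37 degrees C before luminescent detection.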
An asterisk follows results filed as active; ? = inconclusive; nt = no result shown; [ ] = another dose, or the depositor's remark.

SMILES | D1 ag | ERG-DNA inh | D1 antagonist | DRD3 agonist | D1 potentiator | D3 antag
Cc1ccccc1NC(=O)N1CCNC(=O)C1CC(=O)Nc1cc(Cl)ccc1Cl (stereo not given) | 2.2 | -4.6% | 10.3 | -4.0 | -10.2 | -17.4
S=c1[nH]nc(-c2ccccc2)n1/N=C/C=C/c1ccco1 | -0.6 | 4.5% | -7.2 | -14.0 | -2.9 | -24.4
CCCCc1n[nH]c2c1/C(=N/OCC)CC(C)(C)C2 | 61.9* | 8.3% | 61.7 | -2.0 | 34.6* | -10.6
COCCNC(=O)CCCN1C(=O)CCn2nc(-c3cccn3C)cc21 | 0.8 | -2.3% | 6.5 | 0.8 | 1.5 | nt
O=C1C2CCCN2C(=O)N1CCCN1CCN(c2cccc(Cl)c2)CC1 (stereo not given) | 7.8 | -5.9% | -10.1 | -13.3 | -8.9 | -50.3*
CC(=O)OCc1c(C(F)(F)F)nn(C)c1Oc1cccc(C(F)(F)F)c1 | 17.9 | -3.8% | -34.8* | 0.4 | -12.4 | 23.8
CCOC(=O)c1c(C)[nH]c(C)c1C(=O)COC(=O)c1nn(CC)c(=O)c2ccccc12 | nt | nt | nt | -8.4 | nt | 97.7
Cc1ccc(C(=O)NC(=S)N2CCN(c3ccc([N+](=O)[O-])cc3)CC2)cc1 | -1.5 | -7.0% | -7.8 | -23.4 | -4.2 | -52.6*
Cc1c(C(=O)NCc2ccc(F)cc2)sc(=O)n1Cc1ccc(Cl)c(Cl)c1 | nt | nt | nt | -9.3 | nt | -74.4*
O=C(CN1CCN(Cc2ccccc2Cl)C1=O)NCc1ccco1 | 0.5 | -6.2% | 12.2 | 0.8 | -1.1 | 10.2
Cc1ccccc1C(=O)N1CCCCC1CCN1CCCCC1 (stereo not given) | -0.8 | 0.7% | 1.5 | -5.0 | -2.4 | nt
CCN(CC)c1ccc(S(=O)(=O)Nc2cc(Cl)ccc2Cl)cc1NC(=S)NC(=O)C1CCCC1 | 1.8 | -1.3% | -31.6* | -2.4 | -5.0 | -2.8
O=C1Nc2c(Cl)cc(Cl)cc2C1=O | nt | 6.6% | nt | -12.2 | nt | -92.8*
CC(=O)Nc1ccc(NC(=O)c2nc(S(=O)(=O)Cc3cccc(C)c3)ncc2Cl)cc1 | 1.2 | -9.6% | -26.0 | -27.9 | -4.5 | -74.7*
CCCCC(c1nnnn1CC1CCCO1)N1CCN(c2cc(Cl)ccc2C)CC1 (stereo not given) | 1.6 | -3.0% | 27.1 | -0.3 | -3.0 | -86.2*
CC1=C(C#N)C2C(/C1=N/O)C2(C)C (stereo not given) | 1.1 | nt | 6.4 | -2.8 | 3.6 | -12.8
Cc1ccc(C)c(NC(=O)CSc2nnc(-c3ccncc3)n2N)c1 | 1.1 | 7.3% | 1.3 | -3.2 | -2.8 | -70.0*
Cc1c(NS(=O)(=O)N2CCCC2)c(=O)n(-c2ccccc2)n1C | 1.2 | -7.2% | -52.5* | -3.5 | -5.7 | -26.8
Cc1c(C(=O)Nc2ccc3c(c2)CCC3)cccc1[N+](=O)[O-] | 1.7 | 13.7% | -17.5 | -8.9 | -1.9 | 13.0
Cc1ccnc(NC(c2cc(C)ccc2O)c2ccc3cccnc3c2O)c1 (stereo not given) | 0.3 | 11.1% | -49.7* | 3.4 | -2.0 | nt
CC(C)CCOc1cccc(OCC(=O)Nc2ccncc2)c1 | 12.6 | 2.2% | -30.7* | 6.4 | -6.2 | ?
Cc1ccc(NC(=O)CN(C)C(=O)c2ccc(-n3cncn3)c([N+](=O)[O-])c2)cc1 | -0.5 | -0.4% | -54.8* | -7.8 | -5.2 | 5.4
NS(=O)(=O)c1ccc(CCNC(=O)c2cccc3ccccc23)cc1 | 2.3 | 15.0% | 13.1 | -8.2 | 0.8 | 0.9
CC(=O)c1cccc(Nc2cc(C)nc3c(C)cc(C)cc23)c1 | -1.4 | 12.1% | -24.6 | -4.4 | -5.6 | -23.7
CC1CCC(NC(=O)CN(C)CC(=O)Nc2ccc(F)cc2)CC1 (stereo not given) | 2.3 | -2.4%[15.4 µM] | -0.1 | -10.2 | nt | 19.1
SMILES | D1 ag | ERG-DNA inh | D1 antagonist | DRD3 agonist | D1 potentiator | D3 antag
Cc1ccccc1OC1(C)CCN(Cc2ccc(-c3ccccn3)cc2)C1 (stereo not given) | nt | nt | nt | -8.6 | nt | -75.4*
CC(=O)Oc1c(/C=C(\C#N)C(N)=O)[nH]c2ccccc12 | 52.8* | 34.0% | -14.3 | -0.9 | 0.1 | ?
CC(C)c1cccc(OCCCCN(C)C)c1 | 18.6 | 11.7% | -2.4 | -18.6 | -9.4 | -57.9*
COc1ccc(OCC(=O)Nc2cc(-c3nc4ccccc4s3)ccc2C)cc1 | 4.7 | -0.1% | 2.5 | 17.7 | -0.8 | nt
CCOC(=O)c1c(N)c(C#N)c2n1CCCCC2 | -1.1 | -1.0% | -25.4 | 1.2 | -3.4 | 3.5
COc1cc(C#Cc2c(-c3cncn3C)n(C)c3ccc(-c4ccc(CN5CCOCC5)cc4)cc23)cc(OC)c1 | nt | -3.0% | nt | 56.8* | nt | 132.2
CCN1CCCC1CNC(=O)c1ccc(Sc2ccc(F)cc2)c([N+](=O)[O-])c1 (stereo not given) | 16.2 | 2.0% | -1.2 | -7.7 | -2.0 | -76.7*
CC(=O)c1ccc(NC(=O)CCNS(=O)(=O)c2cccc3nonc23)cc1 | 0.9 | -9.0% | -14.0 | -2.1 | -2.5 | -14.7
CS(=O)(=O)N(CCc1ccccc1)CC(=O)Nc1ccc(Br)cc1F | 2.2 | 2.5% | -24.1 | 3.1 | -6.0 | 1.3
COc1ccc(CNC(=O)C(OC(=O)c2ccco2)c2ccccc2F)cc1 (stereo not given) | -0.3 | -2.7% | -0.9 | 4.2 | -2.2 | -1.5
N=c1sccn1CC(=O)Nc1ccc(S(N)(=O)=O)cc1 | 2.1 | 0.0% | 4.2 | 1.7 | -3.0 | 0.8
O=C(Nc1cccc(Oc2ccc3c(c2)C(=O)NC3=O)c1)c1ccco1 | -0.4 | nt | -3.0 | 2.8 | -4.0 | -6.3
COc1ccc(NS(=O)(=O)c2cccc(NC(=O)c3ccccn3)c2)cc1 | 12.7 | 14.1% | -8.6 | 4.2 | -5.3 | 20.0
COc1cccc(CNC(=O)CCC2CCCN(C(=O)CCC(F)(F)F)C2)c1 (stereo not given) | 1.6 | 3.4% | 2.7 | -6.7 | -1.8 | -27.0
COc1ccc(C(=O)O)cc1S(=O)(=O)Nc1cccc(C)c1 | 1.2 | 3.7% | 11.5 | -3.5 | 3.5 | -26.5
Cc1ccc(C2C(C#N)=C(N)SC(N)=C2C#N)c(C)c1 | 51.2* | 19.3% | -21.9 | 4.1 | -4.3 | ?
Cc1cc(NC(=O)c2cc(C(C)C)on2)no1 | 3.8 | 3.4% | -29.2 | 4.0 | -10.4 | -9.6
CCN1CCN(c2nc(Nc3cccc(OC)c3)nc(N)c2[N+](=O)[O-])CC1 | -0.1 | 2.0% | 9.5 | 0.4 | -4.7 | -4.9
CCOc1ccccc1CNCCN1CCOCC1 | 2.2 | 0.0% | 5.8 | -6.9 | -3.4 | -12.7
